Data published in PubChem BioAssay (Tox21).
Inconclusive results are not listed. Active and inactive are the calls of the source. Unless noted, calls come from the whole dose curve.

Legend:
[1] = Nuclear factor erythroid 2-related factor 2/antioxidant responsive element (Nrf2/ARE) small molecule agonists: qHTS cell viability counter screen in human keratinocytes (AID 1919968; active = well fitted curve in the direction sought with a large enough effect in the repeat runs; an effect the other way counts as inactive or inconclusive; note: nearly all actives have a fitted effect of over 55% in size)
Summary of the method: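 After a 5 h attachment period, ARE-reporter keratinocytes were dosed with compounds in DMSO and then cultured 23 h at 37 C. Cell viability came from CellTiter-Fluor signal read after a further 1 h.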

[2] = Nuclear factor erythroid 2-related factor 2/antioxidant responsive element (Nrf2/ARE) small molecule agonists: luciferase reporter gene qHTS assay in human keratinocytes (AID 1919969); note: nearly all actives have a fitted effect of over 35% in size
[3] = biological target: Gonadotropin-releasing hormone receptor (Homo sapiens) (UniProt P30968); assay: Human gonadotropin-releasing hormone receptor (GnRHR) small molecule agonists, calcium flux assay in GnRHR-HEK293 cells (AID 1920063); note: nearly all actives have a fitted effect of over 35% in size
Summary of the method: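 We seeded human GnRHR-expressing HEK293 cells for 18 hours, loaded them with calcium dye for an hour at 37 C, added test compounds, and recorded fluorescence intensity kinetically for three minutes.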

[4] = biological target: KiSS-1 receptor (Homo sapiens) (UniProt Q969F8); assay: Human kisspeptin (KISS1R) small molecule agonists, calcium flux assay in KISS1R-HEK293 cells (AID 1920064; active = well fitted curve in the direction sought with a large enough effect in the repeat runs; an effect the other way counts as inactive or inconclusive)
Summary of the method: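 Kinetic calcium assay, 1 s sampling over 3 min at Ex/Em 480/540, in HEK293 cells engineered with human KISS1R; compounds delivered in DMSO after 1 h dye loading.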

[5] = G protein-coupled receptor (GPCR) small molecule agonists, calcium flux assay: HEK293 wild type cell line counter screen (AID 1920065)
Summary of the method: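 Calcium-sensitive dye, loaded 1 h at 37 C into cells cultured 18 h, reports compound-evoked calcium release as fluorescence (Ex/Em 480/540), measured over 3 min. Agonist mode; 15-point titrations, triplicate.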

[6] = p53 small molecule agonists, cell-based qHTS assay with human liver microsomes (AID 1963577);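 note: p53 response element beta-lactamase reporter cells with liver microsomes plus NADPH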
Summary of the method: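 With metabolic activation: human liver microsomes (0.5 mg/mL final) plus NADPH (0.5 mg/mL final) added alongside compounds to p53RE-bla cells; 16 h 37 C exposure; beta-lactamase read by LiveBLAzer fluorescence.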

[7] = p53 small molecule agonists, cell-based qHTS assay with rat liver microsomes (AID 1963578)
Summary of the method: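 Metabolic activation by rat liver microsomes and NADPH, each 0.5 mg/mL final, added right after compounds to p53RE-bla reporter cells (4,000/well, plated 5 h earlier). 16 h at 37 C, then LiveBLAzer substrate for 2 h at room temperature in the dark; fluorescence read-out.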

[8] = p53 small molecule agonists, cell-based qHTS assay with human liver microsomes: qHTS cell viability counter screen (AID 1963579); note: nearly all actives have a fitted effect of over 45% in size
Summary of the method: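 Metabolic activation used human liver microsomes and NADPH, both 0.5 mg/mL final, over 16 hours at 37 C on p53RE-bla cells (4,000/well). Cytotoxicity measured by CellTiter-Glo luminescence, 30 min at room temperature.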

[9] = p53 small molecule agonists, cell-based qHTS assay with rat liver microsomes: qHTS cell viability counter screen (AID 1963580); note: nearly all actives have a fitted effect of over 45% in size
Summary of the method: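 Intracellular ATP, by CellTiter-Glo luminescence, defines viability. HCT-116 p53RE-bla cells, 4,000 per well, were compound-treated in the presence of rat liver microsomes and NADPH for 16 h at 37 C.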

[10] = p53 small molecule agonists, cell-based qHTS assay: qHTS cell viability counter screen (AID 1963581); note: nearly all actives have a fitted effect of over 45% in size
Summary of the method: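 Following 5 h attachment, HCT-116 p53RE-bla cells took up compound for 16 h at 37 C; the reporter was read with B/G FRET substrate (2 h RT), and viability then via CellTiter-Glo ATP luminescence.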

[11] = p53 small molecule agonists, cell-based qHTS assay (AID 1963582; active = well fitted activation curve with a large enough effect in the signal ratio in the repeat runs, not every such curve was filed as active; the % refers to the signal ratio)
Summary of the method: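 In this cell-based concentration-response screen, a p53 response element drives beta-lactamase; cells received DMSO-borne compounds after 5 h culture and were incubated a further 16 h before FRET substrate development.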

[12] = biological target: 5-hydroxytryptamine receptor 2A (Homo sapiens) (UniProt P28223); assay: 5-hydroxytryptamine receptor 2A (HTR2A) small molecule antagonists, cell-based qHTS assay (AID 1963586); note: nearly all actives have a fitted effect of over 45% in size
Summary of the method: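 Antagonist-mode intracellular calcium assay: DOI (4 nM) added after 5 min compound pre-incubation at room temperature to dye-loaded HTR2A-CHO cells. Fluorescence followed for 3 min, sampled every second.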

[13] = biological target: 5-hydroxytryptamine receptor 2A (Homo sapiens) (UniProt P28223); assay: 5-hydroxytryptamine receptor 2A (HTR2A) small molecule agonists, cell-based qHTS assay (AID 1963587); note: nearly all actives have a fitted effect of over 30% in size
Summary of the method: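 Kinetic calcium-flux fluorescence (2 min, 1 sec intervals) after compound addition in agonist mode. HTR2A-CHO cells were cultured 18 h, then dye-loaded 1 h at 37 C.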

[14] = biological target: Muscarinic acetylcholine receptor M1 (Homo sapiens) (UniProt P11229); assay: Cholinergic receptor muscarinic 1 (CHRM1) small molecule antagonists, cell-based qHTS assay (AID 1963588); note: nearly all actives have a fitted effect of over 40% in size
Summary of the method: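 CHRM1-CHO calcium-flux assay, antagonist mode. Cells were seeded 18 h, dye-loaded 1 h at 37 C and given compound for 5 min at RT, then acetylcholine was added at 50nM. FDSS fluorescence was read 3 min; 15 concentrations, three runs.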

[15] = biological target: Muscarinic acetylcholine receptor M1 (Homo sapiens) (UniProt P11229); assay: Cholinergic receptor muscarinic 1 (CHRM1) small molecule agonists, cell-based qHTS assay (AID 1963589); note: nearly all actives have a fitted effect of over 35% in size
Summary of the method: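 Measures agonist-induced intracellular calcium rise. Stable human CHRM1 CHO line, 1 h dye load at 37 C, compounds from DMSO, kinetic fluorescence read.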

[16] = cAMP Responsive Elements (CRE) small molecule agonists, cell-based qHTS assay (AID 1963590)
Summary of the method: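 A CRE-responsive beta-lactamase reporter in HEK 293T cells was used. Treatment ran 3 h at 37 C; detection used LiveBLAzer B/G FRET substrate for 2 h at room temperature.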

[17] = cAMP Responsive Elements (CRE) small molecule antagonists, cell-based qHTS assay (AID 1963591; active = well fitted inhibition curve with a large enough effect in the signal ratio in the repeat runs, not every such curve was filed as active; the % refers to the signal ratio)
Summary of the method: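 HEK293T cells carrying a CRE-driven beta-lactamase reporter receive compound and NKH477 (0.25 uM final) for 3 h. Fluorescence from LiveBLAzer B/G FRET substrate is read after 2 h at room temperature.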

[18] = biological target: D(2) dopamine receptor (Homo sapiens) (UniProt P14416); assay: Dopamine D2 receptor (DRD2) small molecule agonists, cell-based qHTS assay (AID 1963594); note: nearly all actives have a fitted effect of over 35% in size
Summary of the method: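 cAMP accumulation in DRD2-HEK293 cells measured by HTRF after 1 h detection; compounds added 10 min before NKH477 (200nM […]) forskolin-analogue stimulation, 30 min at room temperature, with Ro20-1724 present at 0.1 mM final.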

[19] = biological target: D(2) dopamine receptor (Homo sapiens) (UniProt P14416); assay: Dopamine D2 receptor (DRD2) small molecule antagonists, cell-based qHTS assay (AID 1963595; active = well fitted inhibition curve with a large enough effect in the signal ratio in the repeat runs, with a control signal flat; the % refers to the signal ratio)
Summary of the method: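 HEK293 cells stably expressing DRD2, preincubated with 0.1 mM Ro20-1724 and compounds 10 min, were stimulated with 200 nM NKH477 plus 12 nM quinpirole for 30 min at room temperature; cAMP measured by HTRF (665/620 nm).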

[20] = biological target: Beta-2 adrenergic receptor (Homo sapiens) (UniProt P07550); assay: Adrenergic beta2 receptor (ADRB2) small molecule antagonists, cell-based qHTS assay (AID 1963592); note: series mostly up to about 92 µM; nearly all actives have a fitted effect of over 50% in size
Summary of the method: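 Cells (CHO, stable ADRB2 overexpression) incubated 18-20hr at 37C; compounds added from DMSO; agonist mix (1nM isoproterenol, 100uM IBMX, 25uM Ro-20-1724) added; 0.5hr RT; d2-cAMP and anti-cAMP-cryptate added; 1hr RT; 665/615 nm read.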

Measured: Potency

Sequence of Gonadotropin-releasing hormone receptor (Homo sapiens) (P30968 whole entry, looked up): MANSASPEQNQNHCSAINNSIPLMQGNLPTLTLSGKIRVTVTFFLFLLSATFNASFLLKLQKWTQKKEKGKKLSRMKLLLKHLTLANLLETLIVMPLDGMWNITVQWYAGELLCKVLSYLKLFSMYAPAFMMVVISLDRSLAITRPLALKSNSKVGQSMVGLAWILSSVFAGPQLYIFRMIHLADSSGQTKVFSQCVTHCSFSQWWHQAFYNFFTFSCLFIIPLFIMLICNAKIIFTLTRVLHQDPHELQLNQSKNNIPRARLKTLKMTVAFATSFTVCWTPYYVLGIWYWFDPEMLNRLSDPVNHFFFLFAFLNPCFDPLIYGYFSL
Sequence of 5-hydroxytryptamine receptor 2A (Homo sapiens) (P28223 whole entry, looked up): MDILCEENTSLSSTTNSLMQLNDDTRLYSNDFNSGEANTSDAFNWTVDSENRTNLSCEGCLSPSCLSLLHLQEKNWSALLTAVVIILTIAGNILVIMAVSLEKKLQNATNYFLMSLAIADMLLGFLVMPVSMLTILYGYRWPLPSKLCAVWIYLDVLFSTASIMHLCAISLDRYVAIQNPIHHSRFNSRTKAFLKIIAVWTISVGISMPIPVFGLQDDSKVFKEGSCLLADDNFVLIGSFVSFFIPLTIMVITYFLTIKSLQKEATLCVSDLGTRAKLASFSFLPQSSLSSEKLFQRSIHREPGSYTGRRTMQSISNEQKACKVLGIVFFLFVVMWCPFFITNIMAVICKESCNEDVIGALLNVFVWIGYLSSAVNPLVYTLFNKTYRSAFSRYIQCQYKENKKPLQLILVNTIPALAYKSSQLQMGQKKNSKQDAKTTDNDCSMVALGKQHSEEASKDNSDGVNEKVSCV
Sequence of KiSS-1 receptor (Homo sapiens) (Q969F8 whole entry, looked up): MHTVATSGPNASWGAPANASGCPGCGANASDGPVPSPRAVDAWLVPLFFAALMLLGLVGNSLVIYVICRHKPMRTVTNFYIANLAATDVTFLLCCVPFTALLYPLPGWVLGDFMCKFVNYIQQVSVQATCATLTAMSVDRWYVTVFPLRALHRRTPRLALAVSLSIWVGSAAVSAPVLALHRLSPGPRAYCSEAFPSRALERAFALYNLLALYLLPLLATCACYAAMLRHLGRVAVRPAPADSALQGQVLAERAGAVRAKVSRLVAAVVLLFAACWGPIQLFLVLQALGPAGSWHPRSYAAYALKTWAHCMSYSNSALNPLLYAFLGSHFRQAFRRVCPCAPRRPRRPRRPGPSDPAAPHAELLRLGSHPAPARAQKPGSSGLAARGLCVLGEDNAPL
Sequence of D(2) dopamine receptor (Homo sapiens) (P14416 whole entry, looked up): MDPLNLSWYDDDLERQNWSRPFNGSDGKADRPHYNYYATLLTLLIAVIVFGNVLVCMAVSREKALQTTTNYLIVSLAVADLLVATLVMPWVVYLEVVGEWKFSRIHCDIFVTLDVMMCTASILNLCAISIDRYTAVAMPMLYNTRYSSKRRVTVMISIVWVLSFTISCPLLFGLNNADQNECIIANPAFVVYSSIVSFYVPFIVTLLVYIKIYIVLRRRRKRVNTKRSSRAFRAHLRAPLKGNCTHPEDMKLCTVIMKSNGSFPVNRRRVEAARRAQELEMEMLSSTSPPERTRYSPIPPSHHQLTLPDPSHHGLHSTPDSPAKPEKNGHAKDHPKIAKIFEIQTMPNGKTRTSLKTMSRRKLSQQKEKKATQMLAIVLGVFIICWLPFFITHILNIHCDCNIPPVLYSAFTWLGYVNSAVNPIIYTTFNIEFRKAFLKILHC
Sequence of Muscarinic acetylcholine receptor M1 (Homo sapiens) (P11229 whole entry, looked up): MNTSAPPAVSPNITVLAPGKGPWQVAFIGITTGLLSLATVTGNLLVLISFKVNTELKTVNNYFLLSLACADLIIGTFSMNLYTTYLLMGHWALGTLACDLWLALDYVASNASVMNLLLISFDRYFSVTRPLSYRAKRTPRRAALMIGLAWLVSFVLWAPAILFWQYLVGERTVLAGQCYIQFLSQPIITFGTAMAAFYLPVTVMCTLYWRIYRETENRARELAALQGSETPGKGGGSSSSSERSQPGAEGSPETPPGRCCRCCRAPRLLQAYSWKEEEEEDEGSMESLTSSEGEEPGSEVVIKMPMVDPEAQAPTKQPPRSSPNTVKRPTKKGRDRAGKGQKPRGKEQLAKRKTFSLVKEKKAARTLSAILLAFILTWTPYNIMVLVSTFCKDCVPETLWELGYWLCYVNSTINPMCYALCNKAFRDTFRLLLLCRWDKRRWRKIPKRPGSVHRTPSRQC
Sequence of Beta-2 adrenergic receptor (Homo sapiens) (P07550 whole entry, looked up): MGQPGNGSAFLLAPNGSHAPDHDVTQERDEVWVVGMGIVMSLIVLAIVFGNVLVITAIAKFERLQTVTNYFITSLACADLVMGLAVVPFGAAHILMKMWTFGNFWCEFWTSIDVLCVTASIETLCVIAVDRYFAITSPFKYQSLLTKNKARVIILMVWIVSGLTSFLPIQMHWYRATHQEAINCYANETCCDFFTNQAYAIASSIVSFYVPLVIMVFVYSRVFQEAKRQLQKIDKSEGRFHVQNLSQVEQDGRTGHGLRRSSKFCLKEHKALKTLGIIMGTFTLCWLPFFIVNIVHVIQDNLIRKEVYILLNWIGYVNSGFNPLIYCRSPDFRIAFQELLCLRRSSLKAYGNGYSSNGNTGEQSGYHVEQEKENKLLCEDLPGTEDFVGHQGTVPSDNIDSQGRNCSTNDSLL

N=C(N)c1ccccc1
not listed: [20]
inactive: all other assays above

CC1CCC(C(C)(C)S)C(=O)C1 (stereo unspecified)
not listed: [17]
inactive: all other assays above

CCC(C)C1N=C(C)C(C)S1 (stereo unspecified)
not listed: [20]
inactive: all other assays above

CC(=O)O[C@@H]1CC2C3CCc4cc(OC(=O)c5ccccc5)ccc4C3CCC2(C)[C@H]1OC(C)=O (stereo partly specified)
not listed: [20]
inactive: all other assays above

CCn1cc(C(=O)O)c(=O)c2cnc(N3CCNCC3)nc21
not listed: [18] | [20]
inactive: all other assays above

CCOC(=O)CC(C(C)=O)C(C)=O
not listed: [17] | [18]
inactive: all other assays above

CSc1cnccn1
not listed: [20]
inactive: all other assays above
